# Experimental data taken from PubChem BioAssay AID1476 (National Center for Advancing Translational Sciences (NCATS), 2009).
# The campaign covered roughly 200,000 compounds. About 4,500 (2.2%) were called active. Inconclusive results (about 12%) are left out. What follows is part of a selection rich in actives, with near analogues and random picks from the rest. Unmarked numbers belong to inactive results. Calls come from the whole dose curve; as a rule, active = well fitted inhibition curve with a large enough effect; inconclusive = small, poorly fitted or top-dose-only effect, or effect the other way; inactive = flat fitted curve, though single readings scatter.
# Target: Cruzipain (Trypanosoma cruzi) (UniProt P25779)
# Assay: qHTS Assay for Promiscuous and Specific Inhibitors of Cruzain (without detergent); note: nearly all actives have a fitted effect of over 40% in size;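 for max response, negative = inhibition: plate controls were enzyme without inhibitor for no effect and buffer without enzyme for full effect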
# Conditions: purified cruzain, Z-FR-AMC fluorescence, no detergent
# How it was run: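 Detergent-free condition (0.00005% Triton X-100) in acetate buffer pH 5.5 with DTT. 1.5 nM enzyme and compound were pre-mixed 15 min, then 2 uM Z-FR-AMC substrate added; reaction progress from fluorescence change between first and third reads (60 s).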
# Potency is the fitted concentration of half-maximal effect.
# Cruzipain (Trypanosoma cruzi), sequence (P25779 123-467 limits assumed): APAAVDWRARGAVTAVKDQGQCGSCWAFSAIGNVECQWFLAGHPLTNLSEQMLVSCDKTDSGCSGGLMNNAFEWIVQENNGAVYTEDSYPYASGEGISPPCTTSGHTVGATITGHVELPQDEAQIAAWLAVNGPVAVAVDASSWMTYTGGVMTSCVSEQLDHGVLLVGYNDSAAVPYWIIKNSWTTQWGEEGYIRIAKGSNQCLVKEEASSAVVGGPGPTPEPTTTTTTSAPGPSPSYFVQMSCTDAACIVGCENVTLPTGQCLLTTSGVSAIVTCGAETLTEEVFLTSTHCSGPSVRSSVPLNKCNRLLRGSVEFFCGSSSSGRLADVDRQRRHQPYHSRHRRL
Compound,"max response, negative = inhibition [%]",Potency
COc1ccc(CC(=O)N2CC(=O)Nc3ccc(Br)cc3C2c2ccc(F)cc2)cc1OC (stereo not given),18.8,
COCCN(CCOC)S(=O)(=O)c1ccc(C(=O)Nc2nc3c(s2)CCc2ccccc2-3)cc1,-1.58,
Cc1cccc(NC(=O)c2ccc3nc(C(C)C)oc3c2)c1C,-5.86,
Cc1cccc(COc2ccccc2/C=N/Nc2ccc([N+](=O)[O-])cc2)c1,,25.1 µM (active)
Cc1ccc(CN(C(=O)c2ccccc2[N+](=O)[O-])c2ccccn2)cc1,-9.11,
COCCn1c(C)cc(C2=NNC(=Nc3ccc(F)cc3)SC2)c1C,-3.73,
CC(C)(C)C1CCC(=NNC(=O)c2ccc(Br)o2)CC1 (stereo not given),6.4,
CCCCOc1ccc(C(=O)N2CC(=O)Nc3ccc(Br)cc3C2c2ccc(F)cc2)cc1 (stereo not given),,25.1 µM (active)
Cc1ccc(C)c(N2CCN(C(=O)CN3C(=O)COc4ccc(S(=O)(=O)N5CCCCCC5)cc43)CC2)c1,-9.73,
Cc1noc(/C=C/c2ccco2)c1S(=O)(=O)N1CCC(C(=O)Nc2ccc(Cl)cn2)CC1,,6.31 µM (active)
Cc1nn(CC(=O)Nc2nc3ccccc3s2)c(C)c1[N+](=O)[O-],-6.47,
COc1cc(/C=N/O)ccc1OCc1ccc([N+](=O)[O-])cc1,0.78,
CCc1cccc(C)c1NS(=O)(=O)c1ccc(-c2cc(C)no2)s1,-2.03,
COc1ccc(CNC(=O)c2cc3c(=O)[nH]c4ccc(C)cc4c3s2)c(OC)c1,8.63,
Cc1cc(C)c(/C=C/c2onc(C)c2S(=O)(=O)N2CCC(C(=O)Nc3ccc(Cl)cc3C)CC2)c(C)c1,0.507,
CCOc1ccc(CNC(=O)c2ccc3c(c2)nnn3C2CCCC2)cc1,-5.67,
COc1ccccc1NC(=O)c1oc2ccccc2c1NC(=O)COc1ccccc1OC,-7.97,
Cc1ccc2cccc(NC(=O)c3ccc(OC(C)C)cc3)c2n1,-1.78,
O=C(CSc1nc2ccccc2[nH]1)N/N=C/C=C\c1ccccc1[N+](=O)[O-],10.4,
Cc1ccc(-c2noc(-c3nnn(-c4cccc(C(F)(F)F)c4)c3N)n2)cc1,1.55,
Cc1cccc(C(=O)NCC(=O)OCC(=O)N2CC3(C)CC2CC(C)(C)C3)c1 (stereo not given),,12.6 µM (active)
Cc1cc([N+](=O)[O-])ccc1NCc1cccc([N+](=O)[O-])c1,2.12,
O=C(CN1C(=O)/C(=C\c2ccccc2F)SC1=S)Nc1nc2ccccc2s1,,7.94 µM (active)
Cc1ccccc1OCc1nc2c3cnn(-c4ccccc4F)c3ncn2n1,-7.52,
O=C(Nc1cc(Cl)cc(Cl)c1)c1ccc2c(c1)N(Cc1cccc(Cl)c1)C(=O)c1ccccc1S2=O (stereo not given),-5.94,
Cc1cccc(CC(=O)N2CCN=C2SCc2ccc([N+](=O)[O-])cc2)c1,-7.03,
O=C(CCCCn1c(=O)c2ccccc2n(CC(=O)Nc2cccc(C(F)(F)F)c2)c1=O)NCc1ccc2c(c1)OCO2,16.7,
O=C(CCn1c(SCC(=O)c2ccccc2)nc2ccccc2c1=O)NCc1ccc(F)cc1,-24.2,

Compound,"max response, negative = inhibition [%]",Potency
Cc1ccc(C)c(NC(=O)CSC2=Nc3ccccc3N=C(c3ccc(F)cc3)C2)c1,1.61,
Cc1ccc(CNC(=O)CSC2=Nc3ccccc3C3=NC(C)C(=O)N23)cc1 (stereo not given),-15.8,
CC(=O)c1ccc(N2CCN(C3C(=O)c4ccccc4N3C(C)=O)CC2)cc1 (stereo not given),6.9,
CCCNC(=O)c1ccc(Cn2c(SCC(N)=O)nc3ccccc3c2=O)cc1,-1.8,
CCN(CC(=O)Nc1ccc2c(c1)OCCO2)Cc1cc(=O)oc2cc(C)c(C)cc12,-1.71,
COc1cc(OC)c(NC(=O)Cc2ccc(-n3c(C)nc4cccnc43)cc2)cc1Cl,4.77,
C/C(=N\NC(=O)CNC(=O)C(c1ccccc1)c1ccccc1)c1ccc(C)cc1,,12.6 µM (active)
C/C(=N\NC(=O)Cc1ccc(F)cc1)c1ccc(F)cc1,11.2,
O=C(Nn1c(SCc2ccc([N+](=O)[O-])cc2)nc2ccccc2c1=O)c1ccc(F)cc1,,10 µM (active)
COc1ccc2c(c1)c(N1CCCC1=O)c(C(=O)Nc1ccccc1C(F)(F)F)n2C,-10,
CCCCOc1ccc(CNC(=O)c2ccc3c(c2)N(C)C(=O)C2CCCCN32)cc1 (stereo not given),13.9,
COc1cc(/C=N\NC(=O)CNC(=O)c2cccc([N+](=O)[O-])c2)ccc1O,6.36,
CCOc1ccc(NC(=O)c2ncoc2-c2ccco2)cc1,-16.9,
O=C(CCCN1C(=O)/C(=C\c2ccco2)SC1=S)Nc1cccc2ccccc12,-12.6,
CCn1c(SCC(=O)N/N=C/C=C/c2ccccc2[N+](=O)[O-])nnc1-c1ccccc1,-1.88,
Cc1cc(C)cc(NC(=O)Cn2nc(N3CCN(c4ccccc4)CC3)ccc2=O)c1,-3.11,
Cc1cccc(N=C2NN=C(c3c[nH]c4ccccc34)CS2)c1,,7.94 µM (active)
Cc1noc(/C=C/c2ccco2)c1S(=O)(=O)N1CCC(C(=O)N2CCc3ccccc32)CC1,,15.8 µM (active)
COc1ccccc1C(=O)N1CC2(C)CC1CC(C)(C)C2 (stereo not given),16.4,
Cc1ccc(N2C(=O)C3N=NN(CC(=O)N4N=C(c5cccc6ccccc56)CC4c4ccccc4)C3C2=O)cc1 (stereo not given),,7.94 µM (active)
Cc1cc(C)c(NC(=O)CSc2nc3nccnc3c(=O)n2CCc2c[nH]c3ccccc23)c(C)c1,9.02,
Cc1ccc(-c2nc3cccc(C)n3c2Nc2ccc3c(c2)OCCO3)cc1,-0.169,
COc1cc(/C=N/NC(=O)Nc2ccccc2)ccc1OCCOc1ccccc1C,,25.1 µM (active)
Cc1ccc(NC(=O)CCCn2c(=O)c3cccn3c3ccccc32)cc1Cl,8.76,
C=CCN(CC=C)S(=O)(=O)c1ccc(C(=O)Nc2nc3c(s2)CCc2ccccc2-3)cc1,,10 µM (active)
O=C(CCS(=O)(=O)c1cc(Br)cc2c1N(C(=O)C1CC1)CC2)Nc1ccc(Br)cc1F,-5.03,
CCOC(=O)Cn1c(=O)n(C2CCCCC2)c2nc(-c3cccc(OC)c3)nc(C(N)=O)c21,-11,
